# PERK inh: block of dimerizer-induced PERK translation repression, primary screen, PERK inhibitor project, CHO PERK-DD cells, SEAP luminescence, HTS; Eukaryotic translation initiation factor 2-alpha kinase 3 (Homo sapiens), Q9NZJ5; CHO PERK-DD fusion, SEAP luminescence translation reporter; inhibition, % at 5.6 µM; 0.17% of 220,000 active; AID 1416, 2008;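 active means inhibition above the mean inhibition of all tested compounds plus 3 SD, set separately per screening campaign, cut at about 2.9% in these data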;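 further: PERK kinase domain activated by AP20187 dimerizer at 100 nM; 0% = DMSO with dimerizer and 100% = rapamycin at 8.4 µM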
# Target sequence (Q9NZJ5 whole entry, looked up, the tested form may be a part): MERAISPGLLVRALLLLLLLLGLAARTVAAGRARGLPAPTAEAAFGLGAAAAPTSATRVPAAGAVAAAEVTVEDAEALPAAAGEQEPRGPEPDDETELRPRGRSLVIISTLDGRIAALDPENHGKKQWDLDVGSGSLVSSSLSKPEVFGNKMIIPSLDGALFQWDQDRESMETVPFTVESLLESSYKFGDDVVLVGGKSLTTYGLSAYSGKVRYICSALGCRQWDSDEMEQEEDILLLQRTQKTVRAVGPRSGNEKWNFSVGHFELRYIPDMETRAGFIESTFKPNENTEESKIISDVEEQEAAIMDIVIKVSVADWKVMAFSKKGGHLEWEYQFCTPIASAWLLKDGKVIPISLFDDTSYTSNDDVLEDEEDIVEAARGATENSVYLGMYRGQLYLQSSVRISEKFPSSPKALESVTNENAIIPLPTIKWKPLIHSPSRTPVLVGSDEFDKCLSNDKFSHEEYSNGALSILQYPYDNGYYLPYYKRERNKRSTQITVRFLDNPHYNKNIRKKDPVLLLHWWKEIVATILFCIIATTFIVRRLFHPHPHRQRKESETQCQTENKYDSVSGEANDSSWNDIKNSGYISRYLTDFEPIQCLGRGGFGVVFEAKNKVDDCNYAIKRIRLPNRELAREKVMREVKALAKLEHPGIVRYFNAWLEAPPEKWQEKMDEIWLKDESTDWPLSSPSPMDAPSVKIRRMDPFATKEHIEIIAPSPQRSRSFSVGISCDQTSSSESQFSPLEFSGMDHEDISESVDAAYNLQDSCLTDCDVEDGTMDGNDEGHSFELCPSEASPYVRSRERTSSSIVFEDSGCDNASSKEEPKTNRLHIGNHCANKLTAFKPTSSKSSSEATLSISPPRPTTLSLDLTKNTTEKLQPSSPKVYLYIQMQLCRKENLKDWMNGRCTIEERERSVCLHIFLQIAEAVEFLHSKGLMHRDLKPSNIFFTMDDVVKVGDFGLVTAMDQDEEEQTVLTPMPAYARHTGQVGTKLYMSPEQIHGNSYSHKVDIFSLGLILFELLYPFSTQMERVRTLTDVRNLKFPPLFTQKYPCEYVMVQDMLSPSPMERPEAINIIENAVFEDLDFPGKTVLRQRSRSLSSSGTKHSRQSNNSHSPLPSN
# TNF death inh: inhibitors of TNF-alpha triggered necroptosis, primary screen, cell-based, Jurkat FADD-/-, single concentration; AID 463075, 2010; 0.068% of 220,000 active; Jurkat FADD-/- TNF necroptosis rescue, ATP luminescence, 24 h; 0 = TNF only, 100 = no-TNF cells; activation (protection from cell death), % at 10 µM;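 active means activation, meaning protection from cell death, of at least 50% relative to plate controls; inactive means activation below 50%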;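 further: necroptosis triggered by 40 ng/mL TNF-alpha added together with compound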
# DTT redox prof: compounds producing H2O2 with reducing agent – biochemical, NIH compound library profiling, artefact control for MLSCN library redox annotation, primary screen; DTT-dependent redox cycling H2O2, phenol red/HRP absorbance; 100% = 100 µM peroxide control, 0% = buffer; activation, % at 10 µM; 0.03% of 200,000 active;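 active means activation of at least 50% relative to the plate's high and low controls in the primary single-dose screen; inactive means activation below 50%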;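 further: compound incubated with DTT at 0.8 mM final as the reducing agent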
# PKD1 inh: inhibitors of human PKD1 kinase, biochemical, fluorescence polarization; PKD1 kinase fluorescence polarization assay; Serine/threonine-protein kinase D1 (Homo sapiens), Q15139; inhibition, % (no concentration beside the values); 0.056% of 200,000 active; in the data active means inhibition above about 50%
# WT yeast gro inh: growth inhibition of WT strain, primary screen, mitochondrial fusion inhibitor project, WT and mutant strains, chemical genetic; mitochondrial fusion phenotypic screen; inhibition, % at 10 µM; 2.1% of 190,000 active; AID 1362, 2008; in the data active means inhibition above about 58%; tested in S. cerevisiae
# L929 necroptosis: inhibitors of zVAD-triggered necroptosis, primary screen, L929 cells; 0.38% of 220,000 active; L929 zVAD necroptosis rescue, ATP luminescence, 24 h; with zVAD 60 µM; viability rescue, % at 10 µM; AID 1377, 2008;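 active means activation, scaled between plate controls, above about 75%, limit read from the data; inactive means activation under that limit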;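 further: 0% = zVAD with DMSO and 100% = DMSO alone without zVAD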
# FP interf 140K: fluorescence polarization interference in PKD1 assay, artefact control for PKD1 inhibitor project, biochemical, 140K library. 85 tested, under 10 active. PKD1 FP assay interference counter-screen. AID 1315, 2008. inhibition, % at 10 µM. shares compounds with PKD1 inh; call rule not given here
# Redox H2O2 DR: redox cycling H2O2 generation, confirmed | shares compounds with DTT redox prof | 40% of 60 active | DTT-dependent redox cycling H2O2, phenol red-HRP absorbance | AID 1234 | EC50, µM;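 active means EC50 under a set limit for hydrogen peroxide production with the reducing agent DTT present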
# Active calls of the source: *; . = no result shown. Most compounds without a hit are left out; they make up all but 2.4% or so of the library.
SMILES,PERK inh,TNF death inh,DTT redox prof,PKD1 inh,WT yeast gro inh,L929 necroptosis,FP interf 140K,others
CC(=O)N(/N=C1\Sc2ccccc2C1=O)c1cccc(C)c1,1,-8,296*,-6,6,0,.,Redox H2O2 DR=26*
CN(C)CCOc1ccc2c(c1)Sc1ccccc1CC2=O,-2,4,0,59*,6,0,-17,
O=C(CCS(=O)(=O)c1ccccc1)Nc1cccc2c1C(=O)NC2=O,1,0,1,1,6,1,.,
Clc1ccc(Nc2ccc(-n3ccnc3)nn2)cc1Cl,-1,-10,-4,52*,-8,1,-6,
CC(Sc1nnc2ccccn12)C(N)=O (stereo not drawn),1,0,-1,-4,-5,0,.,
CCOC(=O)c1c2c(n(C)c1C)C(=O)C(=O)c1ccc(Br)cc1-2,1,-16,322*,-5,.,-2,.,Redox H2O2 DR=0.04*
NC(N)=NC(=O)c1nc(Cl)c(N)nc1N,1,3,0,80*,23,14,-1,
C=CCOc1cccc(C2C(C(=O)c3ccc(C)o3)=C(O)C(=O)N2c2nccs2)c1 (stereo not drawn),1,-4,2,76*,-1,0,54*,
COc1ccc(/C=N/Nc2ccc(C(=O)O)cc2)cc1Br,1,-1,0,-6,-2,6,.,
O=C(COC(=O)c1cc(Br)ccc1Cl)NC1CCCC1,1,0,0,-2,7,1,.,
O=C1CC(N2CCN(c3ccccc3Cl)CC2)C(=O)N1c1ccc(F)cc1 (stereo not drawn),0,1,1,51*,18,1,-12,
O=C1CC(N2CCN(c3ccccc3Cl)CC2)C(=O)N1c1cccc(F)c1 (stereo not drawn),1,-1,-3,109*,-2,0,-11,
CCC(C)n1c(NC(=O)c2ccccc2)c(C#N)c2nc3ccccc3nc21 (stereo not drawn),1,-7,63*,-6,.,0,.,Redox H2O2 DR=>50
CCCCNC(=O)c1sc(=S)n2c1[nH]c(=O)c1ccccc12,0,0,3,-1,-7,0,.,
O=C(c1cc(-c2ccccc2)nc2ccccc12)N1CCN(c2ccccn2)CC1,-1,-1,-1,93*,8,-1,-13,
CCC(=O)Nc1c2c(nn1-c1ccccc1C)CSC2,1,-1,4,81*,24,0,-9,
Cc1ccc(C(=O)NNC2=Nc3cccc4cccc2c34)cc1,-1,2,1,54*,2,1,-8,
c1ccc(-c2n[nH]c3ccccc23)cc1,-1,1,-3,90*,8,39,-7,
CC(C)C(c1nnnn1C1CCCC1)N(C)C1CCCCC1 (stereo not drawn),-1,-4,1,-2,-2,0,.,
CC(C)N1C(=O)/C(=C/c2nc3ccccc3c(=O)n2-c2ccccc2)c2ccccc21,-1,-15,1,-8,-8,0,.,
O=c1c2cc3c(=O)n(-c4ccccc4O)c(=O)c3cc2c(=O)n1-c1ccccc1O,0,-1,2,3,5,0,.,
COc1ccc(CN2CCC(CO)(Cc3cccc(C(F)(F)F)c3)CC2)cc1Cn1cccn1,0,3,-1,10,4,0,.,
Nc1nc2ccc([N+](=O)[O-])c(N)c2s1,0,-10,2,97*,1,4,-14,
Nc1nnc(SCCCC(=O)c2ccc(F)cc2)s1,0,1,1,65*,-15,1,-11,
COc1ccc(CN2C(=O)c3cccnc3C2O)cc1 (stereo not drawn),1,0,68*,2,6,0,.,Redox H2O2 DR=>50
SMILES,PERK inh,TNF death inh,DTT redox prof,PKD1 inh,WT yeast gro inh,L929 necroptosis,FP interf 140K,others
Cc1cc(C(=O)Cn2c(CO)nc3ccccc32)c(C)n1C,2,0,.,.,.,1,.,
Cc1[nH]c2ccccc2c1C(=O)COC(=O)c1ccc[n+]([O-])c1,0,0,.,.,.,1,.,
O=C(Oc1cccc([N+](=O)[O-])c1)N1CCCCC1,2,5,0,-3,1,0,.,
Cc1c(Br)c([N+](=O)[O-])nn1CC(=O)Nc1ccc(Cc2ccncc2)cc1,-1,2,5,0,1,.,.,
CCOC(=O)c1cnc(SC)nc1Nc1cccc(F)c1,1,1,0,-1,-5,-1,.,
CC(C)OC(=O)CSc1nnc2c(n1)[nH]c1ccc(F)cc12,0,0,-3,2,-4,3,.,
O=C(COC(=O)c1ccc([N+](=O)[O-])s1)NCc1ccccc1,0,-3,113*,-6,20,3,.,Redox H2O2 DR=39*
O=C(NC(=S)Nc1cccc(S(=O)(=O)NC2=NCCC2)c1)c1cc(-c2ccco2)nc2ccccc12,1,-16,.,.,.,-1,.,
N/C(=N\OC(=O)C(c1ccccc1)c1ccccc1)c1ccccn1,-1,-2,2,-7,26,0,.,
Cc1oc2c(c1C(=O)c1ccc(Cl)cc1)C(=O)C(=O)c1ccccc1-2,1,-26,344*,-3,80*,11,.,Redox H2O2 DR=6.4*
CCOc1ccc2c(=O)c(Oc3ccccc3)c(C)oc2c1,0,-6,57*,-1,8,0,.,Redox H2O2 DR=>50
COc1cc(C2=NOC(C(=O)NCc3ccco3)C2)cc(OC)c1OC (stereo not drawn),0,-8,0,112*,15,1,-11,
Cc1ccc(C(=O)c2c(C)oc3c2C(=O)C(=O)c2ccccc2-3)cc1,0,-14,458*,5,57,14,.,Redox H2O2 DR=>50
Cc1ccc2nc(N(CCCN(C)C)C(=O)c3ccc(S(=O)(=O)N(C)C)cc3)sc2c1,-1,1,0,-6,-9,0,.,
Cc1c(Cl)cnc(NC(=O)COC(=O)Cc2coc3ccc4ccccc4c23)c1Cl,0,2,0,-2,-7,1,.,
COC(=O)c1ccccc1OCC(=O)NC1CCCCC1,0,0,0,85*,-28,1,-12,
COC(=O)CCN1CCc2cc(N=Nc3ccc([N+](=O)[O-])cc3)ccc21,2,-6,.,.,.,-2,.,
Cc1nnc(N2CCCCC2)c2ccccc12,0,0,3,3,7,0,.,
